# Measured values as given in PMC5540273 (PLoS ONE, 2017).
# Assays:
# Settings in all cases: concentration: 1 μM, replicates: in singlicate; n = 1
# MLK1 = test system: T1, MLK1
# T1 construct: gene MAP3K9
# MLK2 = test system: MLK2
# MLK3 = test system: MLK3
# MRCKA = test system: MRCKA
# MRCKB = test system: T2, MRCKB
# T2 construct: gene CDC42BPB
# MST1R = test system: MST1R
# MST1 = test system: T3, MST1
# T3 construct: gene STK4
# MST2 = test system: T4, MST2
# T4 construct: gene STK3
# MST3 = test system: T5, MST3
# T5 construct: gene STK24
# MST4 = test system: MST4
# 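Also: KINOMEscan kinase panel screen.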
SMILES,%Inh (MLK1),%Inh (MLK2),%Inh (MLK3),%Inh (MRCKA),%Inh (MRCKB),%Inh (MST1R),%Inh (MST1),%Inh (MST2),%Inh (MST3),%Inh (MST4)
c1ccc(Oc2ccc(Nc3ccnc4cc(-c5ccc(CN6CCCCC6)o5)ccc34)cc2)nc1 [GW567143],2%,14%,0%,13%,0%,29%,20%,0%,4%,0%
COc1cccc(-c2nc(-c3ccccc3)[nH]c2-c2ccncc2)c1 [SB-610250],0%,0%,0%,41%,0%,23%,8%,0%,0%,0%
CN(C)CCOc1ccc(-c2cc(-c3ccc(Cl)c(O)c3)c(-c3ccncc3)[nH]2)cc1.Cl.Cl [SB-684387],0%,0%,0%,8%,5%,34%,0%,17%,0%,0%
Cc1ccc(O)cc1Nc1ccnc2ccc(C(C)(C)C)cc12 [GW856805],11%,19%,19%,0%,0%,0%,0%,28%,12%,36%
CN(C)c1ncnc2nc[nH]c12 [SKF-31736],0%,0%,0%,11%,0%,0%,0%,0%,19%,1%
CS(=O)(=O)c1cccc(CNc2nc(Nc3ccc4c(c3)CCC(=O)N4)ncc2C(F)(F)F)c1,99.7%,93.9%,96.4%,0%,0%,1%,0%,11%,0%,25%
COc1cccc(CC(=O)N2CCc3cc(-c4cn(C)c5ncnc(N)c45)ccc32)c1 [GSK2608899],32%,41%,20%,2%,0%,45%,98.8%,100%,31%,27%
COC(=O)Nc1nc2ccc(Oc3ccc(NC(=O)Nc4cc(C(F)(F)F)ccc4F)cc3)cc2[nH]1.Cl [GW654607],2%,21%,1%,15%,0%,61%,6%,0%,6%,8%
CN(C)CCNS(=O)(=O)c1ccc(-c2ccnc3[nH]ccc23)cc1 [GSK977620],3%,24%,0%,4%,46%,27%,17%,9%,0%,0%
